{"source": "paper PMC7862700", "about": "“An all-to-all approach to the identification of sequence-specific readers for epigenetic DNA modifications on cytosine”", "experiment_in_all_cases": "DAPPL (digital affinity profiling via proximity ligation, sequencing); 10 mM Tris-HCl pH 7.5, 50 mM NaCl, 1 mM DTT, 4% glycerol, room temperature, 30 min; GST-TFs on glutathione beads, 16-mer random dsDNA library, 0.1% formaldehyde crosslink after washing; high values mean tight binding", "key": {"[1]": {"target": "T1, FEV (Homo sapiens, UniProt Q99581 1-238)", "T1 sequence": "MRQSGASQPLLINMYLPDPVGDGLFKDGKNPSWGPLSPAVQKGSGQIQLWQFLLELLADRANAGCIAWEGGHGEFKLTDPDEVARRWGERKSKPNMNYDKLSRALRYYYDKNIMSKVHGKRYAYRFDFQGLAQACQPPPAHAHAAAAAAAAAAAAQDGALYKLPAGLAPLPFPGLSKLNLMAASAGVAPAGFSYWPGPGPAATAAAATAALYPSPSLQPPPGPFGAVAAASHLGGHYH", "conditions": "protein: recombinant; tags: N-terminal GST; dsDNA, one strand shown", "outline": "(§1)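 The binding signal reported is, for every hexamer, its read frequency for a factor over its read frequency for the tag-only sample. Reads came from pools of yeast-expressed, GST-fused human transcription factors on glutathione beads, barcoded with DNA and mixed with that sample, which were incubated with 200 nmole of a random double-stranded 16-mer DNA library in Tris/NaCl/DTT/glycerol buffer at room temperature for 30 min. After washing, the pools were crosslinked with 0.1% formaldehyde, proximity-ligated with BsaI/T4 ligase for 1 h at 37 °C, PCR-amplified and sequenced on an Illumina NextSeq500.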"}, "[2]": {"target": "ETV5 (Homo sapiens, UniProt P41161 1-510)", "sequence (P41161 whole entry)": "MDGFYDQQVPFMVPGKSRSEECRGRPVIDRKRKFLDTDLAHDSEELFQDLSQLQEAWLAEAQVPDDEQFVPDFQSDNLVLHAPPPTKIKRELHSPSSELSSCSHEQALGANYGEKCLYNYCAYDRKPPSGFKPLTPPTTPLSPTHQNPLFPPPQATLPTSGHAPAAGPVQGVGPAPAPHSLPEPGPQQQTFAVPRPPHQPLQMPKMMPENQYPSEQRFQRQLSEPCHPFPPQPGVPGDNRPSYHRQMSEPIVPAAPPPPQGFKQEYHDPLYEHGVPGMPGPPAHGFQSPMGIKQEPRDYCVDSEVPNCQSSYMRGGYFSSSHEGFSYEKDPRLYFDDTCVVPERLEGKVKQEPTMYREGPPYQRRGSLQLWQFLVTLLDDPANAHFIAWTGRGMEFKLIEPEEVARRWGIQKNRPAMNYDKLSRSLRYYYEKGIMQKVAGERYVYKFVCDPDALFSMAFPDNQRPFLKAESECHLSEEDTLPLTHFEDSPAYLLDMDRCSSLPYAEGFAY", "conditions": "protein: recombinant; tags: N-terminal GST; dsDNA, one strand shown", "outline": "as §1"}, "[3]": {"target": "HSF1 (Homo sapiens, UniProt Q00613 1-529)", "sequence (Q00613 whole entry)": "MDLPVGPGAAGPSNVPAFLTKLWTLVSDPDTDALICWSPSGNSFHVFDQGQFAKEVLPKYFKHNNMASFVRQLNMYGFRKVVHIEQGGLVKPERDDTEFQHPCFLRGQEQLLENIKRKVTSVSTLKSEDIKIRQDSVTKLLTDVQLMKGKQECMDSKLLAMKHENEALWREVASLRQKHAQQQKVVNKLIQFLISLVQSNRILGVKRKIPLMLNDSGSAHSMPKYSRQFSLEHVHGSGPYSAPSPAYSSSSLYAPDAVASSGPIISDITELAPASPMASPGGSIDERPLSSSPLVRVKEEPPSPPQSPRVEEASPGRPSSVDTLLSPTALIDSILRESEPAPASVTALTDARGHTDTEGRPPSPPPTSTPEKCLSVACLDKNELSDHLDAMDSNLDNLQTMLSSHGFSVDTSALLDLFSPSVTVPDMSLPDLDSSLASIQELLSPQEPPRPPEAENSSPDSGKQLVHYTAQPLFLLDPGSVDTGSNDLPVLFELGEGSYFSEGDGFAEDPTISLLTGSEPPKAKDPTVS", "conditions": "protein: recombinant; tags: N-terminal GST; chain copies: 3; dsDNA, one strand shown", "outline": "as §1"}, "[4]": {"target": "T2, SPIC (Homo sapiens, UniProt Q8N5J4 1-248)", "T2 sequence": "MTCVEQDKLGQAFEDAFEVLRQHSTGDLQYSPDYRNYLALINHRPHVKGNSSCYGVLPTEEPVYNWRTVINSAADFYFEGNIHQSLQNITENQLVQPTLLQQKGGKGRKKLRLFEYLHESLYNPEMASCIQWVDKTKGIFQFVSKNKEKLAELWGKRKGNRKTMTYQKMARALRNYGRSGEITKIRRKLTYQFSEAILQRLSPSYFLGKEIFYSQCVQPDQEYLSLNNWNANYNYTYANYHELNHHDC", "conditions": "protein: recombinant; tags: N-terminal GST; dsDNA, one strand shown", "outline": "as §1"}, "[5]": {"target": "ELF4 (Homo sapiens, UniProt Q99607 1-663)", "sequence (Q99607 whole entry)": "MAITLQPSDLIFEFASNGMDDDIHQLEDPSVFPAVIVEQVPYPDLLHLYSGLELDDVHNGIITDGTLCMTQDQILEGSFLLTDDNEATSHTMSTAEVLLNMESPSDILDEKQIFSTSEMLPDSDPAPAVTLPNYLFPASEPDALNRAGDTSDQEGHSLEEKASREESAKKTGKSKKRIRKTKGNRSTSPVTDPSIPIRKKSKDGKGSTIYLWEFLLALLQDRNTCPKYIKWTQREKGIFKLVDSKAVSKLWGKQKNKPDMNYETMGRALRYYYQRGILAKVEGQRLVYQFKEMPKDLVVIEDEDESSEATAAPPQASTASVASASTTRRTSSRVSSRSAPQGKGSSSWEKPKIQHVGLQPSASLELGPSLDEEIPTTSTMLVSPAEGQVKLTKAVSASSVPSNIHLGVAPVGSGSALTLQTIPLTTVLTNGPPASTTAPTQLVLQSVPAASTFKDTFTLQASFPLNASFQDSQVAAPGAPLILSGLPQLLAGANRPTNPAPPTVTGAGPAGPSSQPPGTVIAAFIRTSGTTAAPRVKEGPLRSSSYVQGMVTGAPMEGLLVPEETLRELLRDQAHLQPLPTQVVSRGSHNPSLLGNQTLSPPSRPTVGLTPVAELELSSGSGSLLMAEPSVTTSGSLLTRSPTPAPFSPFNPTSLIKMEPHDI", "conditions": "protein: recombinant; tags: N-terminal GST; dsDNA, one strand shown", "outline": "as §1"}, "[6]": {"target": "T3, ELK4 (Homo sapiens, UniProt P28324-2 1-405)", "T3 sequence": "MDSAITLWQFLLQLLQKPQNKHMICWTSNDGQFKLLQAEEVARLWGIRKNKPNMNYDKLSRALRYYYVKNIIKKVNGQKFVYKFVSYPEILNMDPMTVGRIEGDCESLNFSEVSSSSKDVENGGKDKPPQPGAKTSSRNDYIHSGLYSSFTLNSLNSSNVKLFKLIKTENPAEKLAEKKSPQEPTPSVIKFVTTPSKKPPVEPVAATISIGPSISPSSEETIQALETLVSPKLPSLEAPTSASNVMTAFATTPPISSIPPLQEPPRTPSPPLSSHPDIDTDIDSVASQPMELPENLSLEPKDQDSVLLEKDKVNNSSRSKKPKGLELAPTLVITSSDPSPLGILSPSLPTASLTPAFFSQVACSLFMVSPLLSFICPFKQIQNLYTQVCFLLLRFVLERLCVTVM", "conditions": "protein: recombinant; tags: N-terminal GST; dsDNA, one strand shown", "outline": "as §1"}, "[7]": {"target": "T4, ELF3 (Homo sapiens, UniProt P78545 1-371)", "T4 sequence": "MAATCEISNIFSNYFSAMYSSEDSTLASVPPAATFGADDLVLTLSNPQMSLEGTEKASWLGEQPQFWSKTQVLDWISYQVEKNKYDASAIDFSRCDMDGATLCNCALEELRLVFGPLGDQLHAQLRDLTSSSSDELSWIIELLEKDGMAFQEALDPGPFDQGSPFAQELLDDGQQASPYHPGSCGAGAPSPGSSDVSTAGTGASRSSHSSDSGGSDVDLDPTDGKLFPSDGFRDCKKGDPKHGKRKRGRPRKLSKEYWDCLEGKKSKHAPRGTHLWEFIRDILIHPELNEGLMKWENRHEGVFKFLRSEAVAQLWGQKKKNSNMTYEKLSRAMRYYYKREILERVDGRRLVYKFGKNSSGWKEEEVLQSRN", "conditions": "protein: recombinant; tags: N-terminal GST; dsDNA, one strand shown", "outline": "as §1"}, "[8]": {"target": "CRX (Homo sapiens, UniProt O43186 1-299)", "sequence (O43186 whole entry)": "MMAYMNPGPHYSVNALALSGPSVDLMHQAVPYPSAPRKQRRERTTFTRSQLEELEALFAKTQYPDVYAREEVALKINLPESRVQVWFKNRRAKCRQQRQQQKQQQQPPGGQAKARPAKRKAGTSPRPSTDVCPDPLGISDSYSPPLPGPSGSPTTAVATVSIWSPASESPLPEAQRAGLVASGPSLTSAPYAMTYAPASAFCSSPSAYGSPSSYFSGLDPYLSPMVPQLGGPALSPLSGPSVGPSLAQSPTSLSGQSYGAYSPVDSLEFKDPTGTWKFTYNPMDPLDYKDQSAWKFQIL", "conditions": "protein: recombinant; tags: N-terminal GST; dsDNA, one strand shown", "outline": "as §1"}, "[9]": {"target": "ETV1 (Homo sapiens, UniProt P50549 1-477)", "sequence (P50549 whole entry)": "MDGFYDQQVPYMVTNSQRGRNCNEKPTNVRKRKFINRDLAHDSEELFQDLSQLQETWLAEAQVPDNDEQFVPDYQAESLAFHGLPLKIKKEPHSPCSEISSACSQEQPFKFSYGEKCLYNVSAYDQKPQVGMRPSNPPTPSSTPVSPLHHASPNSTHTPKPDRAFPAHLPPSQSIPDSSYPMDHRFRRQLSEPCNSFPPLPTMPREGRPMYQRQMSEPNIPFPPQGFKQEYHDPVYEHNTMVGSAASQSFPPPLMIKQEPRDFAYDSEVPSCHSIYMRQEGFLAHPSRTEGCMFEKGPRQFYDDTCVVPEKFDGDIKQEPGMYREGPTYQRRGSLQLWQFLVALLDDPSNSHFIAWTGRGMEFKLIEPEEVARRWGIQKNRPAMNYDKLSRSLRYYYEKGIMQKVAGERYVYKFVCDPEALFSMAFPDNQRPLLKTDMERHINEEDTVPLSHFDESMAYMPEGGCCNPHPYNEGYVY", "conditions": "protein: recombinant; tags: N-terminal GST; dsDNA, one strand shown", "outline": "as §1"}, "[10]": {"target": "T5, ERF (Homo sapiens, UniProt P50548 1-548)", "T5 sequence": "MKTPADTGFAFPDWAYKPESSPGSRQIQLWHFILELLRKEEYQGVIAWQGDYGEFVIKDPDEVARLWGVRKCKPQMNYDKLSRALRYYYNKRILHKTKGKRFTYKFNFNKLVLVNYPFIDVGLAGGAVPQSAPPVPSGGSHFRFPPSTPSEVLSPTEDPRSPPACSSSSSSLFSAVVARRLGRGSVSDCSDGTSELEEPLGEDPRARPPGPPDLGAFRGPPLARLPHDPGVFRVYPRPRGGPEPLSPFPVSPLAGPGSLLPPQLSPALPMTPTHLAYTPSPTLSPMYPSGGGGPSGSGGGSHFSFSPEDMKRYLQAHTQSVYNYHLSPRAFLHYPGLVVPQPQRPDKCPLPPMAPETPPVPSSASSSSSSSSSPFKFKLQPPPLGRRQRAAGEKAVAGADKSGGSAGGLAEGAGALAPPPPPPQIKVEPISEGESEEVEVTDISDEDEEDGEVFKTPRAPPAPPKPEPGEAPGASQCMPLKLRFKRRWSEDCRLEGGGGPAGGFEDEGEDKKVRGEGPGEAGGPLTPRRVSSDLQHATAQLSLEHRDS", "conditions": "protein: recombinant; tags: N-terminal GST; dsDNA, one strand shown", "outline": "as §1"}, "[11]": {"target": "T6, ETV3L (Homo sapiens, UniProt Q6ZN32 1-361)", "T6 sequence": "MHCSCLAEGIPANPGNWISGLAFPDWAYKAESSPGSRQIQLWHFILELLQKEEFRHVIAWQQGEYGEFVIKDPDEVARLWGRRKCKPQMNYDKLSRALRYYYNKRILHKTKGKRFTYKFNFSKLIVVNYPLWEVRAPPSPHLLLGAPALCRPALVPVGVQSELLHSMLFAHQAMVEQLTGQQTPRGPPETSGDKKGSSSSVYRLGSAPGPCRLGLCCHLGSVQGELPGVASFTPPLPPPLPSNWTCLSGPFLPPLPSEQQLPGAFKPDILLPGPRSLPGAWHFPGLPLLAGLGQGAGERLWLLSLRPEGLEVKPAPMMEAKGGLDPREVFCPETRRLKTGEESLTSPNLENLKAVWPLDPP", "conditions": "protein: recombinant; tags: N-terminal GST; dsDNA, one strand shown", "outline": "as §1"}, "[12]": {"target": "T7, ETS2 (Homo sapiens, UniProt P15036 1-469)", "T7 sequence": "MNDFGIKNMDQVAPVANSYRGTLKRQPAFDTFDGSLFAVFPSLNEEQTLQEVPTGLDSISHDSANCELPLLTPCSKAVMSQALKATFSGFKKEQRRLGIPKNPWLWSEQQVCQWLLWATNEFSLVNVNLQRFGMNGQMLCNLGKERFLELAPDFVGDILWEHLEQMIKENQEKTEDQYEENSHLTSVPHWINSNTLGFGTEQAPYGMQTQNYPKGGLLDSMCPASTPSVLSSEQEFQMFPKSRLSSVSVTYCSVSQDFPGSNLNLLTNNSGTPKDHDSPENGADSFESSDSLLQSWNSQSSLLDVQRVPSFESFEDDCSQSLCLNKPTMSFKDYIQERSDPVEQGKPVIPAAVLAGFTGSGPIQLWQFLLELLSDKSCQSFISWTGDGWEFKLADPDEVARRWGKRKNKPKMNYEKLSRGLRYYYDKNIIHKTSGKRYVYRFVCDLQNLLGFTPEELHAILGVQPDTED", "conditions": "protein: recombinant; tags: N-terminal GST; dsDNA, one strand shown", "outline": "as §1"}, "[13]": {"target": "T8, SPDEF (Homo sapiens, UniProt O95238 1-335)", "T8 sequence": "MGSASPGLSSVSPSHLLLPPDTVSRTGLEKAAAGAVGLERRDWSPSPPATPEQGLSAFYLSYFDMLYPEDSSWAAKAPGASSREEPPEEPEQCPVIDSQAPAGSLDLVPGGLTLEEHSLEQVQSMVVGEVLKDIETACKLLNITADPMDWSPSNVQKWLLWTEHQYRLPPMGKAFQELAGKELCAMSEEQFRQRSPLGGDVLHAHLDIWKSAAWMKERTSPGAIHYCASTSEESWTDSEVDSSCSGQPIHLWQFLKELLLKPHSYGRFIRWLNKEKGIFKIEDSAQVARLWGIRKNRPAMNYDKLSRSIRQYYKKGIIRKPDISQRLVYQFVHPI", "conditions": "protein: recombinant; tags: N-terminal GST; dsDNA, one strand shown", "outline": "as §1"}, "[14]": {"target": "T9, ETV7 (Homo sapiens, UniProt Q9Y603 1-341)", "T9 sequence": "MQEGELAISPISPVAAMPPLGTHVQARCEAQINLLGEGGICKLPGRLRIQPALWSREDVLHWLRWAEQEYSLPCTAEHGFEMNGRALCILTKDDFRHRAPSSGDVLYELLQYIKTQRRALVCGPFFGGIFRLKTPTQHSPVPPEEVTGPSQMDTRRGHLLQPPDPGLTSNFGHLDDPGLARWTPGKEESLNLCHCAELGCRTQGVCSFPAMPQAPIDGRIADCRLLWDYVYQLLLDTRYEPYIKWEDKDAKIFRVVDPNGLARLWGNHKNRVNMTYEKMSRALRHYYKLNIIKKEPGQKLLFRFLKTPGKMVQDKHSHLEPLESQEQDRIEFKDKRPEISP", "conditions": "protein: recombinant; tags: N-terminal GST; dsDNA, one strand shown", "outline": "as §1"}, "[15]": {"target": "T10, ETV3 (Homo sapiens, UniProt P41162-2 1-143)", "T10 sequence": "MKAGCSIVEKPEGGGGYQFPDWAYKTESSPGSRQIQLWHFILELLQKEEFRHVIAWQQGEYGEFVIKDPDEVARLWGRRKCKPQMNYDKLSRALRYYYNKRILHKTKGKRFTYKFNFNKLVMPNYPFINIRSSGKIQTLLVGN", "conditions": "protein: recombinant; tags: N-terminal GST; dsDNA, one strand shown", "outline": "as §1"}, "[16]": {"target": "ETV6 (Homo sapiens, UniProt P41212 1-452)", "sequence (P41212 whole entry)": "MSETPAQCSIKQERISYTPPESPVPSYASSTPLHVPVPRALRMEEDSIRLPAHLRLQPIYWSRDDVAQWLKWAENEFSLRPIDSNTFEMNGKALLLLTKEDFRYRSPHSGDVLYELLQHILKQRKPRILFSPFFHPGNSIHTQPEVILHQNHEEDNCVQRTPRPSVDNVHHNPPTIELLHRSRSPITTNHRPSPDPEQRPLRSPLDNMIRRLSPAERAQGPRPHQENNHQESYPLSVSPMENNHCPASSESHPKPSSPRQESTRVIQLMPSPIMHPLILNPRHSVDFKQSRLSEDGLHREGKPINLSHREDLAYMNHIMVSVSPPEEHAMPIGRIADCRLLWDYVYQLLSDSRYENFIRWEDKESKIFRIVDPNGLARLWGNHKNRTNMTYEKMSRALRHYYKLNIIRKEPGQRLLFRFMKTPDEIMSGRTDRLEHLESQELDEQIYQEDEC", "conditions": "protein: recombinant; tags: N-terminal GST; dsDNA, one strand shown", "outline": "as §1"}}, "data": [{"sequence": "CTATCG", "values": [{"measurement": "binding signal", "setting": "[1]", "value": "1.01 fold enrichment (6-mer frequency, TF over GST control)"}, {"measurement": "binding signal", "setting": "[2]", "value": "1.06 fold enrichment (6-mer frequency, TF over GST control)"}, {"measurement": "binding signal", "setting": "[3]", "value": "1.17 fold enrichment (6-mer frequency, TF over GST control)"}, {"measurement": "binding signal", "setting": "[4]", "value": "1.04 fold enrichment (6-mer frequency, TF over GST control)"}, {"measurement": "binding signal", "setting": "[5]", "value": "1.15 fold enrichment (6-mer frequency, TF over GST control)"}, {"measurement": "binding signal", "setting": "[6]", "value": "1.09 fold enrichment (6-mer frequency, TF over GST control)"}, {"measurement": "binding signal", "setting": "[7]", "value": "1.22 fold enrichment (6-mer frequency, TF over GST control)"}, {"measurement": "binding signal", "setting": "[8]", "value": "1.08 fold enrichment (6-mer frequency, TF over GST control)"}, {"measurement": "binding signal", "setting": "[9]", "value": "1.13 fold enrichment (6-mer frequency, TF over GST control)"}, {"measurement": "binding signal", "setting": "[10]", "value": "1.28 fold enrichment (6-mer frequency, TF over GST control)"}, {"measurement": "binding signal", "setting": "[11]", "value": "1.07 fold enrichment (6-mer frequency, TF over GST control)"}, {"measurement": "binding signal", "setting": "[12]", "value": "1.04 fold enrichment (6-mer frequency, TF over GST control)"}, {"measurement": "binding signal", "setting": "[13]", "value": "1.04 fold enrichment (6-mer frequency, TF over GST control)"}, {"measurement": "binding signal", "setting": "[14]", "value": "1.19 fold enrichment (6-mer frequency, TF over GST control)"}, {"measurement": "binding signal", "setting": "[15]", "value": "1.1 fold enrichment (6-mer frequency, TF over GST control)"}, {"measurement": "binding signal", "setting": "[16]", "value": "1.07 fold enrichment (6-mer frequency, TF over GST control)"}]}]}
